Compound activity as filed in PubChem BioAssay.
Cruzain inh Det = cruzain (T. cruzi) inhibition with detergent; 200,000 tested, 0.43% active; P25779; Potency, µM, inactives show max response, negative = inhibition, usual class: inhibitors; AID 1478; purified cruzain, Z-FR-AMC fluorescence, 0.01% Triton;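 note: plate controls were neutral wells for no effect and buffer without enzyme for full effect; nearly all actives have a fitted effect of over 40% in size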
Target sequence (P25779 123-467 limits assumed): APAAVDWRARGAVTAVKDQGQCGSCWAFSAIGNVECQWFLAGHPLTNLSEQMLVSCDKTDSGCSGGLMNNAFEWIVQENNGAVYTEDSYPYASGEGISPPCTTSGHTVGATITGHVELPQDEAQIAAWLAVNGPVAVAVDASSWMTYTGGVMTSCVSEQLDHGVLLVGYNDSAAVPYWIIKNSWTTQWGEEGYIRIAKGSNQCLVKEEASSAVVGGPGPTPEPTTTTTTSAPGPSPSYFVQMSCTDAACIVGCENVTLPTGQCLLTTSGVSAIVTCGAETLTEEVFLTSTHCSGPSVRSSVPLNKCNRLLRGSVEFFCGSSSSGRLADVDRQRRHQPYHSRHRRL
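Read-out: AMC fluorescence (360 nm excitation, 450 nm emission), four reads over 2 min, first-to-third difference used. Conditions: cruzain 1.5 nM, Z-FR-AMC 2 uM, pH 5.5 acetate, 5 mM DTT, 0.01% Triton X-100.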
NS1 function inh = blocks influenza NS1 protein function; Potency, µM (doses to about 46.1 µM), inactives show at the highest dose activity, positive = more growth; AID 2326; 270,000 tested, 0.4% active; calls by dose curve; note: actives are rising curves; nearly all actives have a fitted effect of over 50% in size
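A cell-based growth assay was used: compounds that relieve NS1-induced slow growth of budding yeast raise OD600. Assay medium was yeast nitrogen base with ammonium sulphate and -URA supplement, pH 6.0, with 2% galactose.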
Cruzain noTriton = inhibitors of Trypanosoma cruzi cruzain without detergent; P25779; purified cruzain, Z-FR-AMC fluorescence, no detergent; Potency, µM, without a hit: max response, negative = inhibition, most hits filed as inhibitors; 200,000 tested, 2.3% active; AID 1476;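 note: plate controls were enzyme without inhibitor for no effect and buffer without enzyme for full effect; nearly all actives have a fitted effect of over 40% in size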
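Detergent-free condition (0.00005% Triton X-100) in acetate buffer pH 5.5 with DTT. 1.5 nM enzyme and compound were pre-mixed 15 min, then 2 uM Z-FR-AMC substrate added; reaction progress from fluorescence change between first and third reads (60 s).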
The depositor's hits bear a star; u = inconclusive; x = not tested or not shown; [ ] = remark or other dose. The sample as a whole holds a higher share of hits than the screen did. Unless noted, calls come from the whole dose curve; as a rule, active = well fitted curve in the direction sought with a large enough effect; inconclusive = small, poorly fitted or top-dose-only effect, or another doubt; inactive = no such curve, though single readings can be large; an effect the other way counts as inactive or inconclusive. Potency is the fitted concentration of half-maximal effect.

SMILES	Cruzain inh Det	NS1 function inh	Cruzain noTriton
CCOC(=O)c1cnc2ccc(Cl)cc2c1Nc1ccc(S(=O)(=O)Nc2ncccn2)cc1	-2%	11%	-5%
CCOc1ccc2nc(NC(=O)CS(=O)(=O)c3ccc(C)cc3)sc2c1	-8%	5%	u
CCOc1ccccc1/C=N/NC(=O)Cc1csc(Nc2cccc(C(F)(F)F)c2)n1	-2%	16%	10µM*
C#CCOC(=O)/C(=C/C=C/c1ccccc1)NC(=O)c1ccccc1	7.1µM*	-7%	13µM*
Cc1cccc(-c2cnn(-c3ccccc3)c2N)c1	x	-34%	x
CCc1cccc(NC(=O)C(Cc2ccccc2)NS(=O)(=O)c2cccs2)c1 (stereo unspecified)	-10%	x	3%
O=C(CNC(=O)c1ccccc1)OC(C(=O)c1ccccc1)c1ccccc1 (stereo unspecified)	6.3µM*	-33%	4µM*
O=C(Cc1ccccc1)NCC(=O)N/N=C/c1ccc(C(=O)O)cc1	x	0%	x
Cc1c2cnn(CC(=O)N3CCN(c4ccc(F)cc4)CC3)c(=O)c2c(C)n1Cc1ccccc1F	-3%	x	5%
Nc1nnc(SCC(=O)NCCOc2ccccc2)s1	28µM*	0%	u
C=CCCC(=O)Nc1nc(C)c(-c2csc(Nc3ccc(Cl)cc3Cl)n2)s1	-1%	27%	u
Cc1cc(C)n2nc(C(=O)Nc3ccc(S(=O)(=O)N(C)C)cc3)nc2n1	x	2%	x
O=C(NCc1cccc(F)c1)C1CCC(=O)N(CCCN2CCOCC2)C1 (stereo unspecified)	x	-1%	x
Cc1nn(-c2ccccc2)c2c1C(c1ccc(Cl)cc1)N(c1ccccc1)C(=O)N2 (stereo unspecified)	-4%	4%	-10%
CCCCOP(=O)(c1ccc(N(C)C)cc1)C(Nc1ccccc1)c1ccccc1 (stereo unspecified)	-8%	-9%	14%
CCn1c(SCc2ccc(C(=O)Nc3cc(C)cc(C)c3)cc2)nnc1-c1ccncc1	-3%	1%	u
CCCCn1nnnc1NCc1cc(OC)c(OC)cc1OC	3%	-2%	3%
O=C(Nc1cccc(C(=O)Nc2cccc(Br)c2)c1)c1ccccc1	x	-1%	x
CCC(=O)Nc1sc2c(c1C#N)CC(C)(C)NC2(C)C	4%	-25%	10%
Cc1cc(C(=O)CSc2nnnn2-c2ccc(O)cc2)c(C)n1Cc1ccc2c(c1)OCO2	0%	-3%	16µM*
Oc1ccccc1/C=N/Nc1ccnc(SCc2ccccc2)n1	-6%	u	20µM*
Cc1ccc2sc(NNC(=O)c3cc(-c4cccs4)nc4ccccc34)nc2c1C	0%	-8%	10µM*
O=C(NCc1ccccn1)C(=O)N/N=C/c1ccc2c(c1)OCO2	x	3%	x
CCc1cccc(NC(=O)c2ccc3c(c2)c(C)c(C)n3Cc2ccc(F)cc2)c1	2%	x	16µM*
c1cc(CSSCc2ccncc2)ccn1	2.8µM*	-38%	u
SMILES	Cruzain inh Det	NS1 function inh	Cruzain noTriton
COc1ccccc1NC(=O)CCC(=O)Nc1ccccc1OC	-2%	3%[9.22 µM]	-6%
O=S(=O)(/N=C(/NNS(=O)(=O)c1ccccc1)c1ccccc1)c1ccccc1	x	-1%	x
CCN(CC)c1ccc(/C=N/NS(=O)(=O)c2ccc(C)c([N+](=O)[O-])c2)cc1	-13%	-7%	13%
Cc1ccc(C(=O)COC(=O)CNC(=O)COc2ccccc2C)cc1C	16µM*	-43%	u
Cc1ccc(C)c(Cn2c3ccccc3c3cnn(CC(=O)NC4CCC(C)CC4)c(=O)c32)c1 (stereo unspecified)	-1%	x	-2%
O=C(CSc1nnnn1-c1ccc2c(c1)OCCO2)c1cccc2c1OCCO2	0%	-3%	25µM*
COc1ccc(N2CCN(S(=O)(=O)c3ccc(Br)s3)CC2)cc1	-2%	7%	-4%
CC1CCC(C(=O)NC(C(=O)OCC(=O)c2ccccc2)C(C)C)CC1 (stereo unspecified)	16µM*	x	u
CN(C)P(=O)(C(Cl)=C(N1CCCCC1)N1CCCCC1)N(C)C	5%	-2%	-2%
Cc1noc(C)c1Cc1ccc(O)cc1	1%	-1%	-1%
COc1ccccc1C1Nc2cccc3cccc(c23)N1	-4%	-34%	25µM*
O=C(Nc1cccc(C(F)(F)F)c1)Nc1ccc(N2CCCC2)c(S(=O)(=O)Nc2ccccc2Cl)c1	0%	u	6.3µM*
CCOc1ccc(-c2nc3n(c(=O)c2C#N)CCS3)cc1	x	5%	x
C[C@H](NC(=O)c1nc[nH]c1C(=O)NCCCCCNC(=O)OC(C)(C)C)C(=O)OCc1ccccc1	x	2%	x
